PI4K2A inh: qHTS for small molecular inhibitors of PI4K2A; activity change, negative = inhibition, % at 76.9 µM; AID 1346378, 2018; Phosphatidylinositol 4-kinase type 2-alpha (Homo sapiens), Q9BTU6; 0.13% of 420,000 active; purified PI4K2A, ADP-Glo luminescence, 1 h; hits give low values; in the data active means activity change below about -50%; inconclusive means mostly about -30% to -49%;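 further: -100% = wells without enzyme as full effect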
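Compounds are screened against recombinant PI4K2A using PI as substrate and ATP, the latter dispensed at 300 microM. Reactions run one hour at ambient temperature before ADP-Glo detection; full inhibition defined by wells lacking enzyme.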
HttQ103 aggreg: qHTS Multiplex Assay to Identify Dual Action Probes in a Cell Model of Huntington: Aggregate Formation (GFP) | PC12 HttQ103-GFP aggregates, Acumen cytometry, 40 h | 1.1% of 220,000 active | Potency, µM (top dose mostly 46.1 µM), for the others: at the highest dose activity change, negative = inhibition, actives largely listed as inhibitors | AID 1688, 2009; further: potency means the concentration at half of the fitted maximal effect; on the % scale 0 is the no-effect control and ±100 the full control effect; nearly all actives have a fitted effect of over 60% in size
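Steps: seed 1500 PC12 HTTQ103-GFP cells/well; add tebufenozide, 100 nM final; add compound titration; add ATPLite reagent; quantify GFP aggregates by laser scanning cytometry.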
GALK inh: qHTS Assay for Inhibitors of Human Galactokinase (GALK); P51570; Purified GALK, Kinase-Glo residual ATP luminescence; Potency, µM (series often up to 57.5 µM), for inactives: at the top dose activity change, negative = inhibition, most hits filed as inhibitors; 0.007% of 270,000 active; further: potency means the concentration at half of the fitted maximal effect; on the % scale 0 is the no-effect control and ±100 the full control effect
Target sequence (P51570 whole entry, looked up): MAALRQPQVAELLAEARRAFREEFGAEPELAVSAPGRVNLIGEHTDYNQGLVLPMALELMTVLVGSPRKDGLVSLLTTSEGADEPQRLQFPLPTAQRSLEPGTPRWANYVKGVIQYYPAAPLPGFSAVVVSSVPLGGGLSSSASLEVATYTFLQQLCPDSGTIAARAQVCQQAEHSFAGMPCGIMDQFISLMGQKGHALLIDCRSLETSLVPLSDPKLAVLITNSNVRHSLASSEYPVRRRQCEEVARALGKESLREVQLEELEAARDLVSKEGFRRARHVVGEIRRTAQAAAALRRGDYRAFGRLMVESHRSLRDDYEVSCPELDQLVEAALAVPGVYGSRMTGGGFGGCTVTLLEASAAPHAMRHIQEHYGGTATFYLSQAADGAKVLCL
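Human GALK (5 nM) with 35 uM ATP and 100 uM galactose in 20 mM HEPES pH 8.0, 5 mM MgCl2, 60 mM NaCl, 1 mM DTT, 0.01% BSA. After 1 h at room temperature, leftover ATP was read by Kinase-Glo Plus luminescence.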
HTT ATP protect: qHTS Multiplex Assay to Identify Dual Action Probes in a Cell Model of Huntington: Cytoprotection (ATP) | PC12 HTT-Q103 induced, cytoprotection, ATP luminescence, 40 h | Potency, µM (titrated, usually from 56.4 µM), without a hit: cytoprotection (ATP increase), most hits filed as activators | 0.14% of 230,000 active; further: potency means the concentration at half of the fitted maximal effect; % of control where 0% means no effect; nearly all actives have a fitted effect of over 45% in size
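Stable PC12 Q103-GFP cells in serum-supplemented, phenol red-free DMEM; induction by tebufenozide at 100 nM final; compound dose series; cell viability quantified luminescently from ATP.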
* marks the source's active call; other numbers are inactive results; ? = inconclusive; · = no result given; [ ] = dose if it differs, or a comment. Only a selection was taken, and hits are over-represented in it overall. Unless noted, the call rests on the fitted dose curve; in most records, active means well fitted curve in the direction sought with a large enough effect; inconclusive means small, poorly fitted or top-dose-only effect, or another doubt; inactive means no such curve, though single readings can be large; an effect the other way counts as inactive or inconclusive.

SMILES | PI4K2A inh | HttQ103 aggreg | GALK inh | HTT ATP protect
CCOC(=O)c1cc2ccccc2n1CCN(CC)CC | -1 | 7% | -3% | 18%
O=c1cc(-c2ccc(O)c(O)c2)oc2ccccc12 | · | · | · | -176%
N=c1c2c(-c3ccccc3)c(-c3ccccc3)n(Cc3ccccc3)c2ncn1C1CCOCC1 | 1 | · | · | ·
CCOC(=O)CC[C@@]1(C(=O)OCC)C[C@@H](CC(=O)NCc2cccs2)C(=O)N2CCCC=C21 | 3 | · | · | ·
Cc1ccc(CNC(=O)c2cc3c(-c4ccc(Cl)cc4)nn(C)c3s2)o1 | 2 | 8.9µM* | 1% | -24%
Cc1cc(C(=O)N/N=C/c2cc(Br)cc(Br)c2OC(=O)c2ccccc2)n[nH]1 | · | 4.5µM* | 0% | 0%[10 µM]
COc1ccccc1/C=C1\S/C(=N/NC(=O)c2cccc(Br)c2)NC1=O | 3 | 10µM* | -29% | -84%
COc1ccc(NC(=O)/C(Cl)=C(/Cl)S(=O)Cc2ccc(Cl)cc2)cn1 (stereo unspecified) | -16 | 4.5µM* | 9% | -155%
COC(=O)[C@@]1(Cc2ccc(OC)cc2)[C@@H]2C(=CC(=O)[C@H]2CC(=O)C(=O)N2CCCC2)CN1C(=O)c1ccccc1 | -13 | ? | · | 7.1µM*
CCOC(=O)c1c(NC(=O)c2ccco2)sc2c1CCCC2 | -1 | 6% | 7% | 3%
CCOc1ccc(NC(=O)c2ccccc2NS(=O)(=O)c2ccc(F)cc2)c([N+](=O)[O-])c1 | 5 | 11µM* | 1% | 6%[10 µM]
OCCN1CCN(c2nc(-c3ccccc3)c3cc(Br)ccc3n2)CC1 | 1 | · | -2% | ·
COc1cc2c(Nc3ccc(Br)cc3F)ncnc2cc1OCC1CCN(C)CC1 | -1 | 13µM* | · | -94%
O=C1c2ccccc2-c2nnc(-c3ccccc3)cc21 | ? | 6% | 11% | -63%
CCCC[S@@](=N)(=O)CC[C@@H](N)C(=O)O | · | · | · | 4%[1.9 µM]
CC(C)n1nnnc1C1(C)CCCCC(=O)N1Cc1cccc(C(F)(F)F)c1 (stereo unspecified) | -3 | · | · | ·
CN(C)CCOC(=O)[C@@H](c1ccccc1)C1(O)CCCC1 | · | 1% | · | 5.6µM*
CC1(C)OC(C(O)(c2cc(F)c(F)c(F)c2)c2cc(F)c(F)c(F)c2)C(C(O)(c2cc(F)c(F)c(F)c2)c2cc(F)c(F)c(F)c2)O1 (stereo unspecified) | · | · | · | -102%[10 µM]
CCOC(=O)c1ccc(NC(=S)N2CCN(CCNC3=CC(=O)CC(C)(C)C3)CC2)cc1 | 1 | 5% | 1% | -4%
Cc1ccc(Nc2c(-c3ccccn3)nc3cc(C)ccn23)cc1 | -4 | 7.9µM* | -1% | -116%
O=C(O)C(Cc1ccccc1)N1CCS(=O)(=O)CC1 (stereo unspecified) | 1 | 5% | 3% | 2µM*
COc1ccc(C(=O)O/N=C/c2c(C(F)(F)F)nn(C)c2SCc2ccccc2Cl)cc1 | 0 | 10µM* | 3% | -93%
COC(=O)/C(Cc1cc(Br)c(OC)c(Br)c1O)=N/O | · | · | · | 57%
CC1(C)Cc2c(C#N)c(NCc3ccco3)nc(-c3ccco3)c2CO1 | -7 | 1µM* | 0% | -24%[10 µM]
Cc1nn(Cc2ccc(Cl)cc2Cl)c(C)c1NC(=O)c1nn(C)cc1Cl | -2 | -2% | -1% | -3%
SMILES | PI4K2A inh | HttQ103 aggreg | GALK inh | HTT ATP protect
CC(C)C[C@H](NC(=O)[C@H](Cc1ccccc1)NC(=O)c1cnccn1)B(O)O | 3 | · | · | ·
O=C(Nc1ccc(N2CCN(C(=O)c3ccccc3)CC2)c(Cl)c1)c1ccco1 | -4 | 22µM* | -1% | -22%
C=C1C(=O)[C@@]23[C@H](O)C[C@@H]4C(C)(C)CC[C@H](O)[C@@]4(C)[C@@H]2CC[C@@H]1[C@H]3O | -13 | 2.8µM* | · | ·
Cc1ccccc1C(=O)Nc1ccc(C(=O)N2CCCC(N(C)C)c3ccccc32)cc1 (stereo unspecified) | -2 | · | · | ·
CCN1/C(=C/c2ccc3cccc(C)c3[n+]2CC)Sc2ccccc21 | -1 | 1.1µM* | -4% | -157%
COc1ccc(/C=N/Nc2snc(SC)c2C#N)cc1OC | -54* | -7% | 0% | -24%
CCCCc1nc2c(c3c1C[C@H](C)OC3)CN(C(=O)c1cccnc1)CC2 | · | · | · | 10%[10 µM]
Cc1ccc(NC(=O)c2ccccc2NS(=O)(=O)c2ccc(Cl)s2)cc1 | -2 | 3.2µM* | -4% | -39%[10 µM]

Assay outcomes from PubChem.
